Results filed as inconclusive are left out. A call without a number means that no potency is given here. Activity calls are given as the source filed them. Calls follow the shape of the dose curve; as a rule, active = well fitted inhibition curve with a large enough effect; inconclusive = small, poorly fitted or top-dose-only effect; inactive = flat fitted curve, though single readings scatter. *1 amine or outer side, *2 acyl side, *3 side chain or, on linkers, in order; H or OH if unused. Where a SMILES comes first, the peptide text is derived from it. Bridges are numbered along the chain shown (N, C = ends). [ ]: non-standard residue; d: D form. The star is where a group is joined. X5 = NC1=N[C@@H]([C@H](N[*:1])C(=O)[*:2])C[C@H](O)N1; ΔAla(Z-3-ureido) = NC(=O)N/C=C(\N)C(=O)O; β3hOrn = NCCC[C@H](N)CC(=O)*; Dap = NC[C@H](N)C(=O)O
Target: Voltage-gated inwardly rectifying potassium channel KCNH2 (Homo sapiens) (UniProt Q12809)
Sequence (Q12809 whole entry, looked up): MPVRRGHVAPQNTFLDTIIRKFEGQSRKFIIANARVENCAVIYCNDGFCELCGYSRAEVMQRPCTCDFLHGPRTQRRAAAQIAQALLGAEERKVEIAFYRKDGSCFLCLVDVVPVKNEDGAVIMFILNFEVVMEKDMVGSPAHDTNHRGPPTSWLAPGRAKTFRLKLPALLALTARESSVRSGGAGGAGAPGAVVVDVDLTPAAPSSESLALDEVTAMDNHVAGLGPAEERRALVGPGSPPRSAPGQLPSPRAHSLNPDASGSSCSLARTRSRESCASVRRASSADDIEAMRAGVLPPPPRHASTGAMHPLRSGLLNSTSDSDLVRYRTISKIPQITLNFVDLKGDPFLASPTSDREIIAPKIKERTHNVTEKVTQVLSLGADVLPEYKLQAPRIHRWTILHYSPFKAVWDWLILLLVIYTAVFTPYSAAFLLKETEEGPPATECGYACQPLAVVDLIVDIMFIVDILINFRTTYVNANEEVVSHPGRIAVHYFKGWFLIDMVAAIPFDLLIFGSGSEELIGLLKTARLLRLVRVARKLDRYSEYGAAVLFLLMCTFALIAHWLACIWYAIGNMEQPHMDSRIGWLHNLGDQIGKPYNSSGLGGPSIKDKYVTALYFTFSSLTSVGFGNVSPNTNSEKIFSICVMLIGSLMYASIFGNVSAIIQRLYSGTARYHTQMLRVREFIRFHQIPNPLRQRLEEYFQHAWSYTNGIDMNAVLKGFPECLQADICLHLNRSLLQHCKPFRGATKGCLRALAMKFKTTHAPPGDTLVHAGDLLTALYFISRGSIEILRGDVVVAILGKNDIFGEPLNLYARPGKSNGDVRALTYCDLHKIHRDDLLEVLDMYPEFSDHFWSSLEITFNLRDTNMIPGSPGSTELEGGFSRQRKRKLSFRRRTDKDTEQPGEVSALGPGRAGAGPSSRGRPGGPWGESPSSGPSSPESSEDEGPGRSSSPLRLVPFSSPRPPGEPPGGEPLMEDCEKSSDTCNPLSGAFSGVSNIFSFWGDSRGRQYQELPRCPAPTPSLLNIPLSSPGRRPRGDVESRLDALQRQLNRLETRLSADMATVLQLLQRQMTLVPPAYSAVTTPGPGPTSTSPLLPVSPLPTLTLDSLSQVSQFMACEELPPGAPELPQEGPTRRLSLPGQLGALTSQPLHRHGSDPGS
Assay: qHTS Assay for Small Molecule Inhibitors of the Human hERG Channel Activity (AID 588834);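 also: lower thallium flux fluorescence means stronger hERG block; nearly all actives have a fitted effect of over 50% in size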
Conditions: U2OS BacMam hERG, FluxOR thallium flux fluorescence; series mostly up to 46.1 µM
In short: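 hERG block measured as reduced thallium-dye (FluxOR) fluorescence after stimulation buffer addition, read over 2 min. Cells were hERG-BacMam-transduced U2OS exposed to compound ~10 min […]; concentration-response fitted with Hill equation for AC50.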
Potency is read from the fitted curve at half-maximal effect.

Compound | Potency
COc1ccc(-c2noc(CC(=O)O)c2-c2ccc(OC)cc2)cc1 | inactive
Cc1ncc(C[n+]2csc(CCO)c2C)c(N)n1 | inactive
CO[C@@]1(NC(=O)C2SC(=C(C(N)=O)C(=O)O)S2)C(=O)N2C(C(=O)O)=C(CSc3nnnn3C)CS[C@@H]21 (stereo partly drawn) | 7.08 µM (active)
O=P(O)(O)CP(=O)(O)O | inactive
NC(=O)Oc1ccc(Cc2ccccc2)cc1 | inactive
CCCCCCCCCCCCCCCCCC(=O)OCC(C)O (stereo not drawn) | inactive
CCOC(=S)SSC(=S)OCC | inactive
CCC(=O)c1ccc2c(c1)N(CCCN1CCN(CCO)CC1)c1ccccc1S2 | 5.01 µM (active)
O=C(O)COc1ccccc1/C=N/NC(=O)c1ccncc1 | inactive
O=C(O)/C=C/c1ccccc1 | inactive
O=C(NCCNCC(O)COc1ccc(O)cc1)N1CCOCC1 (stereo not drawn) | inactive
OC[C@H]1O[C@@H](O[C@H]2[C@H](O)[C@@H](O)[C@H](O)O[C@@H]2CO)[C@H](O)[C@@H](O)[C@@H]1O | inactive
NCCC[C@H](N)CC(=O)N[C@H]1CNC(=O)[C@H]([C@H]2C[C@H](O)NC(N)=N2)NC(=O)/C(=C/NC(N)=O)NC(=O)[C@H](CO)NC(=O)[C@H](CO)NC1=O (β3hOrn-[Dap]SS[ΔAla(Z-3-ureido)][X5]; lactam 1-C) | inactive
O=C(O)c1ccc(NC2OC[C@@H](O)[C@H](O)[C@H]2O)cc1 (stereo partly drawn) | inactive
Cc1cccc(C)c1NC(=O)NC1=CCCN1C | inactive
CCCCCCCCCCCCCC(=O)OCC(COP(=O)([O-])OCC[N+](C)(C)C)OC(=O)CCCCCCCCCCCCC (stereo not drawn) | inactive
C=CC[C@@H]1/C=C(\C)C[C@H](C)C[C@H](OC)[C@H]2O[C@@](O)(C(=O)C(=O)N3CCCC[C@H]3C(=O)O[C@H](/C(C)=C/[C@@H]3CC[C@@H](O)[C@H](OC)C3)[C@H](C)[C@@H](O)CC1=O)[C@H](C)C[C@@H]2OC | inactive
CCC(C(=O)NC(N)=O)c1ccccc1 (stereo not drawn) | inactive
[O]=[Bi][O][Bi]=[O] | inactive
C[C@H](N)C(=O)N[C@@H](C)P(=O)(O)O | inactive
C[C@@H](O)[C@H]1C(=O)N2C(C(=O)[O-])=C(SC3Cn4cnc[n+]4C3)[C@H](C)[C@H]12 (stereo partly drawn) | inactive
Cn1c(O)c(N=NC(N)=S)c2ccccc21 | inactive
Cc1cc(-c2ccc(N=Nc3ccc4c(S(=O)(=O)O)cc(S(=O)(=O)O)c(N)c4c3O)c(C)c2)ccc1N=Nc1ccc2c(S(=O)(=O)O)cc(S(=O)(=O)O)c(N)c2c1O | inactive
